According to PubChem BioAssay (NCATS):
Records with an inconclusive call do not appear. Values without a mark were called inactive. Calls follow the shape of the dose curve; as a rule, active = well fitted inhibition curve with a large enough effect; inconclusive = small, poorly fitted or top-dose-only effect, or effect the other way; inactive = flat fitted curve, though single readings scatter.

What follows are molecules tested against D(1A) dopamine receptor (Homo sapiens) (UniProt P21728) (assay: HTS Assay for Allosteric Agonists of the Human D1 Dopamine Receptor: Primary Screen for Antagonists (AID 488983;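 also: calcium flux response to an EC80 dopamine challenge measured with no-wash dye; nearly all actives have a fitted effect of over 65% in size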)). Settings: D1 receptor cell assay, antagonist mode, qHTS titration; series mostly up to 41.8 µM; activity change, negative = inhibition: at the top concentration.
Outline: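 Calcium-flux read-out in inducible HEK293 T-REx cells expressing D1, dye-loaded 30–90 min at room temperature. Kinetic reads: 180 s after compound (agonist phase), then 180 s after an EC80 dopamine challenge.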
% is scaled to controls: 0 for no effect and ±100 for the full control effect.

D(1A) dopamine receptor (Homo sapiens), sequence (P21728 whole entry, looked up): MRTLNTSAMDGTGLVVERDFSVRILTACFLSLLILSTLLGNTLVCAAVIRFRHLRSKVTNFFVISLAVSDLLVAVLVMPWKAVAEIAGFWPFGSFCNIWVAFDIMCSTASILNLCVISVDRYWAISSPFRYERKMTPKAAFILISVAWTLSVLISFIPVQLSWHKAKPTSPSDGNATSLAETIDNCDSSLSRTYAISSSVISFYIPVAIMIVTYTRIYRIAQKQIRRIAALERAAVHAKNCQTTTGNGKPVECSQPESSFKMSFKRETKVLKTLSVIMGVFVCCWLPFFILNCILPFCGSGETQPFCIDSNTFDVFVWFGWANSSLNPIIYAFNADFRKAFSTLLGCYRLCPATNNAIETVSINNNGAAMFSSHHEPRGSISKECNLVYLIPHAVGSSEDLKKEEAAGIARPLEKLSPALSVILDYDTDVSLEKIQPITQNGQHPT

SMILES | activity change, negative = inhibition [%]
COCCc1ccc(OCC(O)CNC(C)C)cc1 (stereo not given) | 16.2
NC(=O)N1c2ccccc2C=Cc2ccccc21 | -0.464
CCCCCN(CCCCC)C(=O)C(CCC(=O)O)NC(=O)c1ccc(Cl)c(Cl)c1 (stereo not given) | -8.05
CN(C)CC[C@@H](c1ccc(Br)cc1)c1ccccn1 | -15.5
C[N+](C)(C)CCCCCCCCCC[N+](C)(C)C | 3.16
COc1ccc(CN(CCN(C)C)c2ccccn2)cc1 | -24
CC[N+](C)(C)c1cccc(O)c1 | 6.82
c1cnc(N2CCN(Cc3ccc4c(c3)OCO4)CC2)nc1 | -13.5
CC1=C(C)C(=O)C(CCCCC#CCCCC#CCO)=C(C)C1=O | -3.19
CCN1CCc2nc(N)oc2CC1 | 8.62
O=C(O)CN(CCN(CC(=O)O)CC(=O)O)CCN(CC(=O)O)CC(=O)O | 1.2
CC(C)COCC(CN(Cc1ccccc1)c1ccccc1)N1CCCC1 (stereo not given) | -0.975
CC(C)NNC(=O)c1ccncc1 | -1.74
CC1=NS(=O)(=O)c2cc(Cl)ccc2N1 | 15
Cc1nc2c([nH]1)c(=O)n(C)c(=O)n2Cc1ccco1 | 11.9
COC(=O)[C@@H](N)Cc1ccc(O)c(O)c1 | 1.22
C[C@]12C=CC(=O)C=C1CC[C@H]1[C@@H]3C[C@@H](O)[C@](O)(C(=O)CO)[C@@]3(C)C[C@H](O)[C@@]12F | -9.12
Nc1c2c(nc3ccccc13)CCCC2O (stereo not given) | 7.22
CN(C(=O)CCCOc1ccc2[nH]c(=O)ccc2c1)C1CCCCC1 | -7.04
CCOC(=O)C1=C(C)NC(C)=C(C(=O)OC)C1c1cccc(Cl)c1Cl (stereo not given) | -0.808
CC(=O)Nc1nnc(S(N)(=O)=O)s1 | 2.35
CC(N=C(NC#N)Nc1ccncc1)C(C)(C)C (stereo not given) | -6.04
c1ccc2c(c1)CCCC2C1=NCCN1 (stereo not given) | 4.29
CC(=O)OC(C)C[N+](C)(C)C (stereo not given) | -12.2
Cc1ccc(=O)n(-c2ccccc2)c1 | 4.78
OC(CCN1CCCCC1)(c1ccccc1)C1CCCCC1 (stereo not given) | 24.1
CCN(CC)CCNC(=O)c1cc(S(C)(=O)=O)ccc1OC | -16.2

The molecules below were run against ATP-dependent 6-phosphofructokinase (Trypanosoma brucei brucei) (UniProt O15648) (assay: qHTS Assay to Find Inhibitors of T. brucei phosphofructokinase: hit validation (AID 492961;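 also: luminescence reports ADP formed as PFK phosphorylates fructose-6-phosphate with ATP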)). Settings: T. brucei PFK, ADP-Glo luminescence; series mostly up to 51.4 µM; activity change, negative = inhibition: at the top concentration.
Outline: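 Reaction: 0.1 M triethanolamine pH 8.0, 5 mM MgCl2, F6P 0.5 mM, ATP 0.1 mM, PFK 1.25 nM, 45 min RT. Read-out: ADP-Glo luminescence. Analysis: concentration-response fits, classed by r2 and efficacy.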

ATP-dependent 6-phosphofructokinase (Trypanosoma brucei brucei), sequence (O15648 whole entry, looked up): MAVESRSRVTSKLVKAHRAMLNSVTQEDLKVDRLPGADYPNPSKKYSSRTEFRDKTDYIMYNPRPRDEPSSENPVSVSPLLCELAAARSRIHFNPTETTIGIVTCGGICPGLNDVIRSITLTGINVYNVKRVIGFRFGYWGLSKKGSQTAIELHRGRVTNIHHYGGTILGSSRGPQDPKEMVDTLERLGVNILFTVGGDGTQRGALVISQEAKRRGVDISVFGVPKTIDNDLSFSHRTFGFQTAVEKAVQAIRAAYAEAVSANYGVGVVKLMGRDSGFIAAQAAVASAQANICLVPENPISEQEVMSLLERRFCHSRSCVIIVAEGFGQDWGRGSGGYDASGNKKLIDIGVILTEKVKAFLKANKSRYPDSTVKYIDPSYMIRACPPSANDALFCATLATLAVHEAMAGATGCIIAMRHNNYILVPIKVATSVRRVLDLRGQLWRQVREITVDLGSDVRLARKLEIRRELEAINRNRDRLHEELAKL

SMILES | activity change, negative = inhibition
COc1cc2c(cc1OC)-c1cc(=Nc3c(C)cc(C)cc3C)n(C)c(=O)n1CC2 | -0.712%
CN(C)CC[C@@H](c1ccc(Br)cc1)c1ccccn1 | -5.23%
C[N+](C)(C)CCOC(=O)CCC(=O)OCC[N+](C)(C)C | 7.66%
NC(N)=N/N=C/c1c(Cl)cccc1Cl | -6.63%
C[N+](C)(C)CCCCCCCCCC[N+](C)(C)C | 1.99%
CC[N+](C)(C)c1cccc(O)c1 | 6.54% [at 24.3 µM]
CC1=C(C)C(=O)C(CCCCC#CCCCC#CCO)=C(C)C1=O | -0.744%
CCN1CCc2nc(N)oc2CC1 | -6.42%
CC(C)NNC(=O)c1ccncc1 | 1.03%
O=C(CCCN1CCC(O)(c2cccc(C(F)(F)F)c2)CC1)c1ccc(F)cc1 | 19.1%
COC(=O)[C@@H](N)Cc1ccc(O)c(O)c1 | 14.9%
CN(C(=O)CCCOc1ccc2[nH]c(=O)ccc2c1)C1CCCCC1 | 3.51%
CCOC(=O)C1=C(C)NC(C)=C(C(=O)OC)C1c1cccc(Cl)c1Cl (stereo not given) | -3.48%
CC(N=C(NC#N)Nc1ccncc1)C(C)(C)C (stereo not given) | 12.1%
Cc1ccc(=O)n(-c2ccccc2)c1 | 2.03%
OC(CCN1CCCCC1)(c1ccccc1)C1CCCCC1 (stereo not given) | 2.48%
Cc1nc2sccn2c(=O)c1CCN1CCC(=C(c2ccc(F)cc2)c2ccc(F)cc2)CC1 | 16.3%
CCN(CC)CCNC(=O)c1cc(S(C)(=O)=O)ccc1OC | -2.26% [at 24.3 µM]
